According to ChEMBL document CHEMBL3988442, “University of Dundee, Small-Polar-MMV Screening Library” (2021):

Target: Shiga toxin 2 (Escherichia coli O157:H7) (UniProt P09385+P09386)
Experiment: E. coli 0.157:H7 Shiga Toxin SOP - stx2 screening assay
Type: functional
Set-up: scale not given: direction of the effect not stated beside the values
Settings: 30 µM

Compound	Percent Effect
Fc1ccc(-c2nnc(CN3CCCC3Cn3cncn3)o2)cc1 (centres undefined)	-12.6%
NC(=O)C1CCN(C(=O)Cn2nc(-c3ccccc3)oc2=O)C1 (centres undefined)	-67.9%
CCn1c(NCc2ccco2)nc2c(C)nn(C)c2c1=O	-41.1%
Cc1nnc(N2CCC(CNC(=O)OC(C)(C)C)CC2)c(C#N)c1C	34.8%
CC(C)c1noc(CCCC(=O)NC2CCS(=O)(=O)C2)n1 (centres undefined)	-17.4%
CC[C@@H](CO)NC(=O)c1coc(COc2ccc(OC)cc2)n1	-5.46%
Cc1nc(C(=O)N2CCC(Cc3cnc4[nH]ccc4c3)C2)co1 (centres undefined)	62.2%
COc1nn(C)c2c1CCCN(C(=O)c1ccccc1)C2	-9.13%
CN(Cc1ccc(F)cc1)CC1(O)CCN(C(=O)c2cccn2C)C1 (centres undefined)	-9.28%
CC(O)CN1CCN(C(=O)c2ccn(-c3cccc(Cl)c3)n2)CC1 (centres undefined)	7.58%
Cc1cnn(CC2CN(c3ncnc4ccsc34)CCO2)c1 (centres undefined)	-0.262%
Cn1cc(Br)c(=O)c(NS(=O)(=O)c2cc(F)ccc2Cl)c1	16.3%
COc1ccc2c(c1)CCCN2Cc1nc2c(cnn2C)c(=O)[nH]1	-5.78%
COc1cc(CNC(=O)c2c(C)noc2C(C)C)ccn1	-44%
O=C(CSC1CCc2ccccc2NC1=O)NCCc1ccco1 (centres undefined)	-9.27%
CCN(CC)CCNC(=O)c1nn(CC)cc1Cl	-57%
CCCc1n[nH]c(C2CN(C(=O)c3ccco3)CCO2)n1 (centres undefined)	8.05%
COC(=O)COc1cccc(NS(=O)(=O)c2cc(C(=O)O)cs2)c1	-53.3%
CC(C)(C)n1ncc2c1CCCC2NCc1cccc2c1OCO2 (centres undefined)	-1.18%
O=C(CCC(=O)N1CCCC1c1cccs1)N1CCc2sccc2C1 (centres undefined)	-7.21%

Compound	Percent Effect
COc1cccc(OCC2CCCN(C(=O)c3cnc(C)nc3O)C2)c1 (centres undefined)	2.77%
COCCN1CC(C(=O)NCc2ccnc(-n3cccn3)c2)CC1=O (centres undefined)	-36.8%
CN(CC(N)=O)S(=O)(=O)c1ccc(F)cc1Cl	-10.3%
O=C1OC2(CCNCC2)CN1CC(=O)N1CCCC1c1ccco1 (centres undefined)	-9.63%
c1cc(-c2nc(CN3CCn4c(nnc4C4CC4)C3)cs2)cs1	-11.5%
O=C(C1=CCCC1)N1CCO[C@H]2[C@@H](Oc3ccccn3)CC[C@@H]21	-1.55%
COc1ccc(C[C@H]2CN(c3nnc(C)s3)CC[C@@H]2OC)cc1	-17.5%
Cn1ccc2ccc(C(=O)N3CCN(C(=O)N4CCOCC4)CC3)cc21	7.14%
Cc1cc(CN2CCOCS2(=O)=O)ccc1F	3.93%
CC(C)N1CCC(Cc2cncc(-c3ccccc3C(=O)O)n2)CC1	6.75%
Cc1nnc(C(C)NCC2(c3c(F)cccc3F)CCCC2)o1 (centres undefined)	9.79%
CCOc1ccc(Cl)c(C(=O)N(C)C)n1	-62.5%
Cc1noc([C@@H]2C[C@H]3OCC[C@H]3N(S(=O)(=O)c3cccnc3)C2)n1	-21.9%
COC(=O)c1cccn1C1CCN(CC(=O)NC2CCCCC2)CC1	1.4%
Cc1cnccc1CN1C[C@@H](O)[C@H](Oc2ccccc2)C1	-4.47%
O=C1CC2(CCCNC2)C(=O)N1Cc1ccc(F)cc1 (centres undefined)	-4.45%
Cc1nn(CC(C)C)c(N(C)C)c1CNCc1cc2ccccc2[nH]1	31.1%
c1cnnc(N2CCCC2CNCc2nc(-c3ccsc3)no2)c1 (centres undefined)	-0.726%
c1ccc(-c2ccc(C3CNCCO3)nc2)cc1 (centres undefined)	-59.5%
